The campaign covered roughly 4,400 compounds. About 390 (8.9%) showed an effect of 50% or more. What follows is part of a selection rich in strong results, with near analogues and random picks from the rest.

By % inhibition is commonly meant the drop in the measured response relative to a control, in per cent.

The test system of the test is Trypanosoma brucei. As to the kind of experiment: DNDI: Inhibition of Human African Trypanosomiasis, SBRI 427, in vitro at 2 ug.mL-1. In kind it is functional.
Turning to `O/N=C(\NCc1ccccc1)c1cccnc1Oc1c(F)c(F)cc(F)c1F`, the “% inhibition” value stood at 10%.
As for `COc1ccc(Oc2nc(C)ccc2/C(=N/O)N(C)Cc2cccnc2)cc1`, the “% inhibition” value is reported as -3%.
`CC(C)N/C(=N\O)c1cccnc1Oc1ccccc1OCc1ccccc1`: the “% inhibition” value was determined as -14%.
Then `Cc1ccc(/C(=N/O)NCc2ccccc2C)c(Oc2cc(Cl)ccc2Cl)n1`, with 18%.
As to `CCCN(Cc1coc(-c2cccc(F)c2)n1)CC1CC1`, the “% inhibition” value worked out at 17%.
`CCN(/C(=N\O)c1cccnc1Oc1ccc2c(c1)CCCC2)C(C)C`: the “% inhibition” value is 3%.
In the case of `CCOc1ccccc1CN/C(=N\O)c1ccc(C)nc1Oc1ccc(C)cc1C` it was 99%.
In the case of `COCCN(/C(=N\O)c1cccnc1Oc1ccccc1F)C(C)C` it was 5%.
Then `COCCN(CCOC)Cc1coc(-c2cccc(C)c2)n1`, with 13%; and `CC(C)c1cccc(Oc2ccc(/C(=N/O)NCc3ccncc3)cn2)c1`, with 100%; and `Cc1ccc(/C(=N/O)N(C)c2ccccc2)c(Oc2cccc(F)c2)n1`, with 86%.
Turning to `CCN(Cc1ccccc1)Cc1coc(-c2cccc(OC)c2)n1`, the “% inhibition” value was found to be -7%.
Then `Cc1ccc(Oc2cc(/C(=N/O)N3CCCCC3)ccn2)c2c1CCC2`, with 19%.
In the case of `N/C(=N\O)c1cccnc1Oc1cccc(C(F)(F)F)c1` it was 46%.
Then `Cc1ccc(Oc2nc(C)ccc2/C(N)=N/O)c(C)c1`, with 11%.
In the case of `CC(C)COc1ncccc1/C(=N/O)N(C)Cc1cccnc1`, the “% inhibition” value is recorded as -1%.
As to `COc1ccc(CNCc2coc(-c3cccs3)n2)cc1OC`, the “% inhibition” value is listed as -8%.
With `COC(=O)C1CCN(/C(=N\O)c2cccnc2OCC(C)C)CC1`, the “% inhibition” value came out at 5%.
Then `CCOc1ccc(-c2nc(CN(CC)C(C)(C)C)co2)cc1`, with 6%.
Regarding `Clc1ccc(-c2nc(CN3CCN(c4ncccn4)CC3)co2)c(Cl)c1`, the “% inhibition” value was 58%.
As for `Cc1ccccc1-c1nc(CNC2CCCCCC2)co1`, the “% inhibition” value is 61%.
Then `Cc1cn(Cc2coc(-c3ccc(F)cc3)n2)cn1`, with 9%; and `CCOc1ccccc1-c1nc(CN2CCC3(CC2)OCCO3)co1`, with 1%.
In the case of `CN(Cc1coc(-c2cccc3ccccc23)n1)C(C)(C)C`, the “% inhibition” value is reported as 7%.
In the case of `Cc1ccc(-c2nc(CNC(C)(C)CC(C)(C)C)co2)cc1`, the “% inhibition” value was 19%.
Take `COc1ccc(Oc2ncccc2/C(=N/O)N(C)Cc2ccco2)cc1`: the “% inhibition” value is reported as -11%.
In the case of `CCC(CC)N/C(=N\O)c1cccnc1Oc1ccc(OC)cc1` it was 100%; in that of `COc1ccc(Oc2nc(C)ccc2/C(=N/O)NCCN(C)C)cc1`, 0%.
Then `COc1ccc(Oc2cc(/C(=N/O)NCC(C)(C)C)ccn2)cc1`, with 92%.
Regarding `Cc1ccc(/C(=N/O)n2ccnc2C)c(OCC(F)(F)F)n1`, the “% inhibition” value was found to be 21%.
`CCOc1ccccc1Oc1ncccc1/C(=N/O)n1cnc(C)c1`: the “% inhibition” value is given as 16%.
For the compound `O/N=C(\NCc1ccccc1)c1ccc(Oc2cc(Cl)ccc2Cl)nc1`, the “% inhibition” value was determined as 31%.
In the case of `Brc1ccccc1-c1nc(CN(Cc2ccccn2)Cc2ccccn2)co1` it was 9%; in that of `COC[C@H]1CCCN1Cc1coc(-c2cccc(F)c2)n1`, 0%.
Consider `CCOc1cccc(-c2nc(CNCCC3CCCN3C)co2)c1` (centres undefined), for which the “% inhibition” value was determined as 99%.
In the case of `Cc1ccc(/C(=N/O)NC2CCCCC2)c(Oc2cccc(C(C)C)c2)n1` it was 22%.
With `c1csc(-c2nc(CNCCN3CCOCC3)co2)c1`, the “% inhibition” value is on record as -8%.
For the compound `Cc1ccc(Oc2nc(C)ccc2/C(=N/O)N(C)C2CCCCC2)c(C)c1`, the “% inhibition” value is 18%.
In the case of `CC(C)c1ccc(NCc2coc(-c3ccc(F)cc3)n2)cc1` it was 7%.
For `Cc1ccc(/C(=N/O)NC(C)C)c(Oc2cccc3ccc(C)nc23)n1`, the “% inhibition” value amounted to 31%.
Then `Cc1ccc(/C(=N/O)N2CCC(N(C)C)C2)c(Oc2cccc(F)c2)n1` (centres undefined), with 6%; and `COc1cc(-c2nc(CNCc3cccc4ccccc34)co2)cc(OC)c1OC`, with 0%; and `COCCN(Cc1coc(-c2ccccc2Cl)n1)C(C)C`, with -24%.
Then `CC(NCc1coc(-c2ccc(C(F)(F)F)cc2)n1)C1CCCCC1` (centres undefined), with 7%; and `Cc1cc(Oc2ccc(/C(=N/O)N3CCN(c4ccc(F)cc4)CC3)cn2)cc(C(C)C)c1`, with 3%; and `CC1CCC(N/C(=N\O)c2ccc(Oc3ccc(-n4ccnc4)cc3)nc2)CC1` (centres undefined), with 21%.
In the case of `Cc1cc(N)nn1Cc1coc(-c2ccc(F)cc2)n1` it was 12%; in that of `C=CCc1ccc(Oc2nc(C)ccc2/C(=N/O)NCC2CC2)c(OC)c1`, 44%; in that of `COc1ccc(-c2nc(CN3CCN(c4ccccc4OC)CC3)co2)cc1`, 13%.
On to `COc1ccc(Oc2cc(/C(=N/O)NC3CCC3)ccn2)cc1`, for which the “% inhibition” value turned out to be 100%.
In the case of `CC1C=CC(C)N1Cc1coc(-c2ccccc2Cl)n1` (centres undefined), the “% inhibition” value was found to be 0%.
In the case of `O/N=C(/c1ccc(Oc2cccc3cccnc23)nc1)N1CCC2CCCCC2C1` (centres undefined) it was 58%; in that of `CC1CC(N/C(=N\O)c2cccnc2Oc2c(F)c(F)cc(F)c2F)CC(C)(C)C1` (centres undefined), -10%; in that of `CCCCCCC(C)NCc1coc(-c2ccccc2OCC)n1` (centres undefined), 41%.
In the case of `CSc1ccccc1Oc1ncccc1/C(=N/O)NCc1c(F)cccc1F` it was 58%; in that of `CC(C)c1ccc(N/C(=N\O)c2cccnc2OCc2ccccc2F)cc1`, -12%; in that of `COCC(C)NCc1coc(-c2ccccc2Cl)n1` (centres undefined), -6%.
On to `CCN(/C(=N\O)c1ccnc(Oc2ccc(Cl)cc2)c1)C(C)C`, for which the “% inhibition” value turned out to be 74%.
Then `NCCc1cn(Cc2coc(-c3ccccc3F)n2)cn1`, with 40%.

The values are drawn from ChEMBL document CHEMBL1857833, “Screening and optimization of specific chemical series against human African Trypanosomiasis (HAT)”.
